Hit rate of the full screen: of about 420,000 compounds, about 64,000 (15%) were called active. About 27% were inconclusive and are not listed. The list is a sample of the results. A number with no mark means an inactive call. Calls follow the shape of the dose curve; as a rule, active = well fitted inhibition curve with a large enough effect; inconclusive = small, poorly fitted or top-dose-only effect; inactive = flat fitted curve, though single readings scatter.
Experiment: qHTS for Inhibitors of human tyrosyl-DNA phosphodiesterase 1 (TDP1): qHTS in cells in absence of CPT; also: nearly all actives have a fitted effect of over 55% in size
Details: DT40 Tdp1-/- hTDP1 cells, no CPT, ATP luminescence, 48 h; activity change, negative = growth inhibition: at 46.2 µM (top of the series)
Summary of the method: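 Compound effects on proliferation are scored in DT40 Tdp1-/-;hTDP1 cells in the absence of CPT. ATP levels (CellTiter-Glo luminescence) are recorded after a ≥48 hr, 37 °C incubation.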
% is scaled to controls: 0 for no effect and ±100 for the full control effect; potency is read from the fitted curve at half-maximal effect.

SMILES	Potency	activity change, negative = growth inhibition
CN(C(=O)c1cccc(NC(=O)Cc2ccc(NC(=O)C3CCCN(C(=O)C4CCCC4)C3)cc2)c1)C1CCC1 (stereo unspecified)	20.6 µM (active)	–
O=c1c2ccccc2ncn1/N=C/c1ccccc1	–	-4.26%
Cc1cccc(NC(=O)C2CCCN(C(=O)NCc3ccccc3)C2)c1C (stereo unspecified)	–	-9.86%
CC(=O)Nc1ccc(C(=O)Nc2cc(S(=O)(=O)N3CCOCC3)ccc2N2CCOCC2)cc1	–	-26.5%
COc1cc(=O)n2c(c1C(=O)NC(C)c1ccco1)CCN(Cc1cc(C)cc(C)c1)CC2 (stereo unspecified)	–	-11.3%
NC(=O)c1oc2ccccc2c1NC(=O)Cc1ccccc1	–	-18.1%
C=CCOc1ccc(C2/C(=C(\O)c3c(C)[nH]c(C(=O)OC)c3C)C(=O)C(=O)N2CCN(C)C)cc1 (stereo unspecified)	–	13.3%
O=C(O)CC(SCC(=O)Nc1ccc(Br)cc1)C(=O)O (stereo unspecified)	–	-10.5%
COc1cccc(/C=C/c2ccc3ccccc3n2)c1OC(C)=O	16.4 µM (active)	–
Cc1ccc(S(=O)(=O)N2CCCC2C(=O)NCc2ccco2)cc1 (stereo unspecified)	–	-18.4%
O=C(NC(=S)Nc1ccc(Cl)c(C(=O)O)c1)c1cncc(Br)c1	–	24.7%
COc1ccc(CC2c3cc(OC)c(OC)cc3CC[N+]2(C)CCC(=O)OCCCCCOC(=O)CC[N+]2(C)CCc3cc(OC)c(OC)cc3C2Cc2ccc(OC)c(OC)c2)cc1OC (stereo unspecified)	13 µM (active)	–
O=c1c(-c2ccc(Cl)cc2)[n+]([O-])c2ccccc2n1OCc1nc2ccccc2[nH]1	–	-28.2%
O=C(CSc1n[nH]c(-c2cccnc2)n1)Nc1ccc(Cl)cc1	–	-10.4%
Cc1cc(=O)n2nc(N3CCCC(C(=O)NCCC4=CCCCC4)C3)sc2n1 (stereo unspecified)	–	-3.34%
NS(=O)(=O)c1ccc(NC(=O)C(=O)Nc2ccc3nc4n(c(=O)c3c2)CCCCC4)cc1	–	8.65%
CCN(CC)CCC(c1ccc2c(c1)OCO2)c1c(OC)cc(OC)c2c(-c3ccccc3)cc(=O)oc12 (stereo unspecified)	20.6 µM (active)	–
Cc1cc(C)cc(C(=O)NCCN2CCOCC2)c1	–	-4.83%
O=C(CCn1c(=O)c2sccc2n(Cc2ccc(F)cc2)c1=O)NCc1ccc2c(c1)OCO2	–	-25.3%
Cc1c(S(=O)(=O)O)oc2c1C(=O)C(=O)c1c-2ccc2c1CCCC2(C)C	–	-8.76%
Cn1c(=O)c2c(nc(NCCNC(=O)c3ccco3)n2Cc2ccccc2F)n(C)c1=O	18.4 µM (active)	–
CCc1ccc(NC(=O)CN2C(=O)COc3ccc(S(=O)(=O)N4CCCC4)cc32)cc1	–	-28.2%

SMILES	Potency	activity change, negative = growth inhibition
Cc1ccc(S(=O)(=O)N2CCN(S(=O)(=O)N3CCOCC3)CC2)cc1	–	-13.9%
CC(C)C(C)NC(=O)COc1ncnc2ccccc12 (stereo unspecified)	–	2.12%
O=C(CC1Oc2ccc(Cl)cc2NC1=O)NCc1ccccc1 (stereo unspecified)	–	-3.5%
c1ccc2c(c1)OCC(CNc1ncnc3nc[nH]c13)O2 (stereo unspecified)	13 µM (active)	–
COc1cccc(C(=O)Nc2ccc3oc(-c4ccc5ccccc5c4)nc3c2)c1	10.3 µM (active)	–
O=S(=O)(c1ccc(NC(=S)NN=C(C2CC2)C2CC2)cc1)N1CCOCC1	–	-8.48%
Cc1nnc(N(Cc2ccco2)C(=O)c2ccno2)s1	–	-13.2%
CC(C)(C)C1CCC(OC(=O)CCC(=O)Nc2ccccc2)CC1 (stereo unspecified)	–	-2.86%
CC(C)Nc1nnc(SCC(=O)c2c[nH]c3ccccc23)s1	–	-28.5%
Cc1c(NC(=O)C(C)OC(=O)c2ccccc2O)c(=O)n(-c2ccccc2)n1C (stereo unspecified)	–	-11%
O=C(CCn1c(=O)oc2ccccc21)Nc1ccon1	–	-1.36%
Nc1nc(SCC(=O)Nc2cc(C(F)(F)F)ccc2Cl)[nH]c(=O)c1NC(=O)c1ccco1	–	-0.773%
CCOc1ccc(CCNC(=O)COC(=O)CCS(=O)(=O)c2ccc(C)cc2)cc1OCC	–	-8.89%
COc1ccc(C(=O)N2CCCCC2c2cc(C(=O)Nc3ccc(F)c(Cl)c3)no2)cc1 (stereo unspecified)	23.1 µM (active)	–
Cc1c(C(=O)Nc2cccc(S(=O)(=O)N3CCOCC3)c2)oc2ccccc12	20.6 µM (active)	–
CCOc1ccc(C2c3[nH]c4ccccc4c3CCN2Cc2cccn2-c2ncccn2)cc1 (stereo unspecified)	13 µM (active)	–
CC(=O)c1ccc(NC(=O)c2ccc(-n3cncn3)c([N+](=O)[O-])c2)cc1	–	-26.5%
O=C(NCc1ccccc1)[C@@H]1CSC2c3ccccc3C(=O)N21 (stereo partly specified)	–	1.51%
COc1ccc(OC)c(/C=N/NC(=O)CSc2nnc(C)n2-c2ccccc2)c1	–	-3.99%
Fc1ccc2nc(N3CCCCC3)sc2c1	–	3.23%
Cc1cccc(N=Nc2c(O)[nH]c3ccc(F)cc23)c1	–	-23.1%
CCCc1c2oc(C(=O)O)cc(=O)c2cc2c(=O)cc(C(=O)O)n(CC)c12	–	-4.78%

SMILES	Potency	activity change, negative = growth inhibition
O=C(NCC(=O)N(CC1CCCO1)C(C(=O)NC1CCCCC1)c1ccccc1)c1ccco1 (stereo unspecified)	–	-2.93%
CCOc1ccccc1NC(=O)C1CCN(S(=O)(=O)c2c(C)nn(C)c2C)CC1	–	-18.3%
COC(=O)C1=C(C(=O)OC)C(c2cc([N+](=O)[O-])ccc2O)c2sc(=O)[nH]c2S1 (stereo unspecified)	–	3.48%
C#CCO[C@@H]1C[C@H](n2cnc3c(=O)[nH]c(NC(=O)C(C)C)nc32)O[C@@H]1CO	–	3.17%
CCOc1ccc(CNC(=O)Cn2cc3c(n2)-c2c(oc(C(=O)N4CCCC4)c2C)CC3)cc1	20.6 µM (active)	–
Cc1ccccc1Nc1nc(N)nc(COC(=O)CCC(=O)c2ccc(F)cc2)n1	–	-24%
COc1ccc(Br)cc1CN(C)C(=O)C1CC(=O)N(C2CCCC2)C1 (stereo unspecified)	23.1 µM (active)	–
CCOC(=O)c1ccccc1NC(=O)c1nn(-c2ccc(OC)c(Cl)c2)c(=O)c2c1c1ccccc1n2C	–	-5.84%
O=C(COC(=O)c1c2c(nc3ccccc13)CCCC2)c1ccc(Br)s1	7.31 µM (active)	–
Cc1ccc(NC(=O)COC(=O)CNC(=O)c2ccc(Cl)cc2Cl)cc1S(=O)(=O)N1CCOCC1	–	1.87%
Cc1cnc(NC(=O)C2CCCC2)s1	–	-8.92%
CCNC(=O)Nc1ccc(S(=O)(=O)Nc2cnc(C)nc2C)cc1	–	-7.54%
CCOC(=O)c1ccc(NC(=O)c2csc3c2CCCCC3)cc1	14.6 µM (active)	–
COc1ccc(OC)c(NC(=O)c2ccc3c(c2)C(=O)N(c2ccc(OC(C)=O)cc2)C3=O)c1	–	13.3%
CCOC(=O)C1CCN(C(=O)CN2C(=O)NC(C)(c3ccc4cc(OC)ccc4c3)C2=O)CC1 (stereo unspecified)	10.3 µM (active)	–
CC1(C(=O)Nc2cccc3c2CCCC3)CCN1C(=O)C1(c2ccccc2)CC1 (stereo unspecified)	14.6 µM (active)	–
COc1cc2nc(N3CCN(C(=O)[C@@H]4CCCO4)CC3)nc(N)c2cc1OC	–	-0.983%
COc1ccc(C(=O)NCC(=O)N/N=C/c2ccc([N+](=O)[O-])s2)cc1OC	16.4 µM (active)	–
COc1ccc(NC(=O)N2CC3(CCN(C(C)=O)CC3)C2)cc1	–	11.3%
N[C@@H](Cc1ccccc1)C(=O)N1CCOCC1	–	14.3%
Cc1noc(C)c1S(=O)(=O)Nc1ccc(C(=O)O)cc1	–	-14.4%
C=C(C)c1cccc(C(C)(C)NC(=O)NCCN(CC)CC)c1	–	0.602%

SMILES	Potency	activity change, negative = growth inhibition
O=C(NCc1cccc(CNC(=O)Nc2cccc(O)c2)c1)Nc1cccc(O)c1	–	-4.41%
CN(Cc1cn(Cc2ccc(C(F)(F)F)cc2)nn1)C1CN(Cc2cn(Cc3ccc(C(F)(F)F)cc3)nn2)S(=O)(=O)C1 (stereo unspecified)	4.61 µM (active)	–
O=C(NCCCN1CCCCC1)C1CCCN(c2ncnc3c2nc2n3CCCCC2)C1 (stereo unspecified)	–	1.26%
Cc1nc2cnc(N3CCN(C)CC3)nc2n(C[C@H]2CCCO2)c1=O	–	13.7%
O=C1CSc2ccc(C(=O)NCc3ccccn3)cc2N1	–	5.72%
CCn1c(O)c(N=NC2=NC(=O)CS2)c2cc(C)ccc21	–	-23.4%
C=CCOC(=O)C1=C(C)NC(SCC(=O)OCC)=C(C#N)C1c1ccc(C)cc1 (stereo unspecified)	–	-15.5%
Cc1c(Cl)cccc1NC(=S)NCc1ccc2c(c1)OCO2	–	-27.6%
COc1cccc(CNC(=O)CN2C(=O)NC(Cc3ccccc3)(c3ccccc3)C2=O)c1 (stereo unspecified)	–	-3.32%
COc1ccccc1/C=C/C(=O)NC(=S)N1CCOCC1	–	-12.6%
O=C(CC1SC(N2CCOCC2)=NC1=O)Nc1ccccc1F (stereo unspecified)	–	-6.39%
Cc1ccc(C)c(Cn2nnc3c(=O)[nH]c(C(=O)Nc4ccc(F)cc4)nc32)c1	16.4 µM (active)	–
COc1ccc(OC)c(S(=O)(=O)Nc2c(C)nn(C)c2C)c1	–	18.5%
Cc1ccccc1OCC(=O)Nc1c(C(=O)Nc2ccccc2F)oc2ccccc12	–	-18.9%
COC(=O)C1=CN(Cc2ccc(OC)cc2)C=C(C(=O)OC)C1c1ccc(O)c(OC)c1	–	-89.4%
CC(C)[C@H](NC(=O)Nc1ccc(S(N)(=O)=O)cc1)C(=O)O	–	-3.42%
O=C1NC(c2ccccc2)Cc2ccncc21 (stereo unspecified)	–	-29.1%
O=C(Nc1ncccc1O)c1ccc(C(=O)c2ccccc2)cc1	23.1 µM (active)	–
CC(C)C(C(=O)NC1CCCCC1)N(CC1CCCO1)C(=O)CNS(=O)(=O)c1ccc(F)cc1 (stereo unspecified)	–	-25.5%
CCN(CC(=O)Nc1c(F)cccc1F)C(=O)Cc1cccs1	–	-19.1%
c1ccc2cc(C3=NCCN3)ccc2c1	–	-24%
CC(C)(C)SCCNC(=O)c1cccc([N+](=O)[O-])c1	–	-20.7%

SMILES	Potency	activity change, negative = growth inhibition
Cc1cc(NS(=O)(=O)c2ccc(NC(=O)c3cccc(OC(F)F)c3)cc2)nc(C)n1	–	-6.76%
CCc1cccc(CC)c1NC(=S)Nc1ccc2cn[nH]c2c1	–	-26.7%
O=C1NC(c2ccccc2)=NC1(Nc1ccccn1)C(F)(F)F (stereo unspecified)	–	-0.592%
CN1CCN(S(=O)(=O)c2ccc(Nc3ccc(F)cc3)nc2)CC1	–	-2.36%
CCc1ccccc1NC(=O)CN(C)C(=O)c1cc(C2CC2)nn1-c1ccccc1	–	-15.7%
COC(=O)c1c(C)oc2ccc(N(C(=O)Oc3ccccc3)S(=O)(=O)c3ccccc3)cc12	11.6 µM (active)	–
Cn1cc(CCC(=O)NCc2ccc3c(c2)OCO3)c2ccccc21	–	-20.7%
CCCNC(=O)c1ccc(N2CCC3(CC2)CC(c2ccc(Cl)cc2)=NO3)c([N+](=O)[O-])c1	20.6 µM (active)	–
CN(C(=O)CCNC(=O)Cn1ccc2ccccc2c1=O)c1ccc(Br)cc1	–	3.44%
O=C(c1ccc(Oc2ccc(Cl)cc2)c([N+](=O)[O-])c1)N1CCCC1	14.6 µM (active)	–
COc1ccc(CCNC(=O)COc2cc(C)cc3oc(=O)c(C)c(C)c23)cc1OC	–	-14.7%
CCOc1ccccc1NC(=O)CCN1CCN(S(=O)(=O)c2ccc(OC)cc2)CC1	–	-19.4%
CCCCCNC(=O)C1C(=O)Nc2ccccc2C(=O)N1C(C)(C)C (stereo unspecified)	–	-8.99%
COC(=O)c1cc(NC(=O)CCc2c(C)nc3c4c(C)cc(C)nc4nn3c2C)cc(C(=O)OC)c1	–	-21.8%
CCN(CC)CCNC(=O)Cn1ncc2c3ccccc3n(Cc3ccccc3C)c2c1=O	25.9 µM (active)	–
CCOC(=O)c1cn(CC(=O)Nc2ccc(C(C)C)cc2)nn1	inactive	–
O=C(NN1C(=O)C2C3C=CC(O3)C2C1=O)c1ccncc1 (stereo unspecified)	–	3.7%
CC1CCCN(Cc2nc3c(c(=O)n(C)c(=O)n3C)n2CC(=O)c2ccccc2)C1 (stereo unspecified)	16.4 µM (active)	–

From PubChem BioAssay AID686978 (National Center for Advancing Translational Sciences (NCATS), 2013)
